Inconclusive results are not listed. Calls of active or inactive are those of the source. How the source made its calls, unless noted: active means hit-call score of the fitted dose curve at least 0.9, where 1 is the maximum; inactive means score below 0.9.
Experiments:
[1] = ATG_NF_kB_CIS: Attagene CIS-FACTORIAL HepG2 Assay for human Nuclear Factor Kappa B (NF-kB) (AID 2282991); conditions: HepG2 Attagene cis-factorial NF-kB reporter mRNA; actives raise or lower the signal
Outline: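 After 24 h compound incubation, transfected HepG2 cells yield total RNA; reporter cDNA is PCR-amplified, end-labelled with 6-FAM, HpaI-digested and analysed on a genetic analyser. Endogenous factor activity, DMSO-referenced bidirectional fit.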

[2] = ATG_NRF2_ARE_CIS: Attagene CIS-FACTORIAL HepG2 Assay for human Nuclear Factor Erythroid 2 Related Factor 2 (NFR2) response to Antioxidant Response Elements (ARE) (AID 2282992); conditions: HepG2 Attagene ARE/NRF2 reporter, transcription factor activity; actives raise or lower the signal;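 on AC50: reporter mRNA level measured by RT-PCR and capillary electrophoresis fluorescence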
Outline: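 HepG2 cells transiently transfected with multiplexed cis-regulated reporter transcription units measure endogenous transcription factor activity. Reporter mRNA at 24 h is quantified by RT-PCR, fluorescent labelling and capillary electrophoresis, with bidirectional fitting relative to DMSO.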

[3] = ATG_Oct_MLP_CIS: Attagene CIS-FACTORIAL HepG2 Assay for human Octamer-Binding Transcription Factor (Oct) (AID 2282993); conditions: HepG2 Attagene cis-factorial Oct reporter, mRNA; actives raise or lower the signal
Outline: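 Transfected HepG2 cells, 24 h treatment. Reporter mRNA quantified by RT-PCR–capillary electrophoresis; bidirectional fitting against DMSO.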

[4] = target: human Peroxisome Proliferator-activated Receptor alpha (PPARa), PPARA (gene 5465) (UniProt Q07869); assay: ATG_PPARa_TRANS: Attagene TRANS-FACTORIAL HepG2 Assay for human Peroxisome Proliferator-activated Receptor alpha (PPARa) (AID 2283001; active means hit-call score of the fitted dose curve at least 0.9, where 1 is the maximum)
Outline: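 Measures transcriptional activity of an exogenous chimeric PPARa-Gal4 protein in transiently transfected HepG2 cells after 24 h dosing. Reporter mRNA quantified via RT-PCR and capillary electrophoresis; DMSO served as negative control.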

[5] = target: human Peroxisome Proliferator-activated Receptor delta (PPARd), PPARD (gene 5467) (UniProt Q03181); assay: ATG_PPARd_TRANS: Attagene TRANS-FACTORIAL HepG2 Assay for human Peroxisome Proliferator-activated Receptor delta (PPARd) (AID 2283002; active means hit-call score of the fitted dose curve at least 0.9, where 1 is the maximum)
Outline: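 Read-out: reporter mRNA induction, quantified by fluorescent RT-PCR products resolved by capillary electrophoresis. Human HepG2 liver cells carried transiently transfected Gal4-UAS reporter constructs with chimeric NR-Gal4 fusions. Cells were dosed for 24 h; DMSO served as baseline.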

[6] = target: Retinoic acid receptor alpha (Homo sapiens) (UniProt P10276); assay: ATG_RARa_TRANS: Attagene TRANS-FACTORIAL HepG2 Assay for human Retinoic Acid Receptor alpha (RARa) (AID 2283005; active means hit-call score of the fitted dose curve at least 0.9, where 1 is the maximum)
Outline: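 HepG2 transiently transfected with multiplex GAL4-UAS reporter units including a human RARa–GAL4 chimera; 24 h compound exposure. Reporter mRNA quantified by RT-PCR, 6-FAM labeling and capillary electrophoresis; gain of signal versus DMSO.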

[7] = target: Peroxisome proliferator-activated receptor gamma (Homo sapiens) (UniProt P37231); assay: ATG_PPARg_TRANS: Attagene TRANS-FACTORIAL HepG2 Assay for human Peroxisome Proliferator-activated Receptor-gamma (PPARg) (AID 2283007; active means hit-call score of the fitted dose curve at least 0.9, where 1 is the maximum)
Outline: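 Liver-derived HepG2 cells expressing an exogenous NR-Gal4 chimera alongside GAL4-UAS reporter genes; 24 h exposure. Fluorescence of reporter RT-PCR products, separated by capillary electrophoresis, gives mRNA induction relative to DMSO.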

[8] = target: Cellular tumor antigen p53 (Homo sapiens) (UniProt P04637); assay: ATG_p53_CIS: Attagene CIS-FACTORIAL HepG2 Assay for human p53 Transcription Factor (AID 2282994); conditions: HepG2 p53 cis-element reporter, Attagene mRNA; actives raise or lower the signal
Outline: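 HepG2 cells transiently transfected with multiplexed cis-regulated reporter transcription units read endogenous TF activity. After 24 h compound exposure, reporter mRNA was quantified by RT-PCR, fluorescent labelling, HpaI digestion and capillary electrophoresis; bidirectional fits versus DMSO baseline.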

[9] = target: human Retinoic Acid Receptor beta (RARb), RARB (gene 5915) (UniProt P10826); assay: ATG_RARb_TRANS: Attagene TRANS-FACTORIAL HepG2 Assay for human Retinoic Acid Receptor beta (AID 2283004; active means hit-call score of the fitted dose curve at least 0.9, where 1 is the maximum)
Outline: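 Transient transfection of HepG2 with multiple reporter units → chemical dosing, 24 h → total RNA isolation → RT with oligo(dT) → reporter-specific PCR, 6-FAM primer extension, HpaI digest → capillary electrophoresis. Positive direction vs DMSO control.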

[10] = target: Nuclear receptor subfamily 1 group I member 2 (Homo sapiens) (UniProt O75469); assay: ATG_PXR_TRANS: Attagene TRANS-FACTORIAL HepG2 Assay for human Pregnane X Receptor (PXR) (AID 2283008; active means hit-call score of the fitted dose curve at least 0.9, where 1 is the maximum)
Outline: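 HepG2 cells transiently transfected with multiple reporter units, here a PXR-GAL4 chimera driving a GAL4-UAS reporter; 24 h compound exposure. Reporter mRNA measured by RT-PCR, FAM labelling and capillary electrophoresis; gain of signal fitted against DMSO baseline.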

[11] = target: Retinoic acid receptor RXR-alpha (Homo sapiens) (UniProt P19793); assay: ATG_RXRa_TRANS: Attagene TRANS-FACTORIAL HepG2 Assay for human Retinoid X Receptor alpha (RXRa) (AID 2283012; active means hit-call score of the fitted dose curve at least 0.9, where 1 is the maximum)
Outline: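 Cells (HepG2) carried transiently transfected GAL4-responsive reporter units. Following a 24 h chemical incubation, reporter mRNA induction was read via RT-PCR fragment analysis; DMSO served as negative control and baseline.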

[12] = target: human RAR-related Orphan Receptor gamma (RORg), RORC (gene 6097) (UniProt P51449); assay: ATG_RORg_TRANS: Attagene TRANS-FACTORIAL HepG2 Assay for human RAR-related Orphan Receptor gamma (RORg) (AID 2283011; active means hit-call score of the fitted dose curve at least 0.9, where 1 is the maximum)
Outline: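 First, HepG2 liver cells were transfected with GAL4-UAS-driven reporter constructs and the RORg-Gal4 fusion. Next, they were treated with chemical for 24 h. Finally, reporter mRNA was quantified by RT-PCR and capillary electrophoresis, with upward activity fitted against DMSO.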

[13] = BSK_3C_TissueFactor: BioMAP Diversity Plus: 3C Assay for Tissue Factor Biomarker Activity (AID 2282997); conditions: BioMAP 3C HUVEC, tissue factor biomarker readout; actives raise or lower the signal
Outline: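 ELISA read-out of Tissue Factor levels on human umbilical vein endothelium collected 24 h after chemical dosing. Gain or loss of signal was fitted relative to DMSO.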

[14] = BSK_3C_VCAM1: BioMAP Diversity Plus: 3C Assay for Vascular cell adhesion molecule 1 (VCAM1) Biomarker Activity (AID 2282999); conditions: BioMAP 3C HUVEC, VCAM1 ELISA, cytokine-stimulated; actives raise or lower the signal
Outline: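 Human umbilical vein endothelial cells (3C system), biomarker read by ELISA 24 h after dosing; bidirectional fit against DMSO baseline. Cytotoxicity tracked by SRB total-protein staining in parallel cultures at biomarker time.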

[15] = BSK_4H_Eotaxin3: BioMAP Diversity Plus: 4H Assay for Eotaxin 3 Biomarker Activity (AID 2283000); conditions: primary human endothelial cells (HUVEC); actives raise or lower the signal;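 on outcome: CCL26 protein level quantified by ELISA in parallel with SRB cytotoxicity check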
Outline: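 Chemicals were added to human umbilical vein endothelium cultures, and Eotaxin-3 was quantified by ELISA at 24 h. Values were derived by bidirectional fitting with DMSO serving as negative control and activity baseline.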

[16] = read-out: Intercellular Adhesion Molecule 1 (ICAM1), ICAM1 (gene 3383); assay: BSK_3C_ICAM1: BioMAP Diversity Plus: 3C Assay for Intercellular Adhesion Molecule 1 (ICAM1) Biomarker Activity (AID 2283003); conditions: primary human endothelial cells (HUVEC); actives raise or lower the signal
Outline: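 Human vascular endothelial primary cells, 3C conditions, 24 h treatment. ICAM-1 by ELISA.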

[17] = BSK_3C_Proliferation: Cell Proliferation Assessment in the BioMAP Diversity Plus: 3C Assay (AID 2283006); conditions: primary human endothelial cells (HUVEC);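 on AC50: potency may reflect either rise or fall in cell number versus DMSO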
Outline: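 Proliferation of human vascular endothelial primary cells after 48 h dosing, quantified as SRB-stained protein at 560 nm relative to DMSO.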

[18] = target: human Retinoic Acid Receptor gamma (RARg), RARG (gene 5916) (UniProt P13631); assay: ATG_RARg_TRANS: Attagene TRANS-FACTORIAL HepG2 Assay for human Retinoic Acid Receptor gamma (RARg) (AID 2283009; active means hit-call score of the fitted dose curve at least 0.9, where 1 is the maximum;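 on AC50: AC50 is for reporter induction above DMSO meaning RARg activation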)
Outline: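 HepG2, RARg-GAL4 TRANS system, 24 h exposure; reporter mRNA by RT-PCR + CE fluorescence; increase over DMSO.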

[19] = target: human RAR-related Orphan Receptor beta (RORb), RORB (gene 6096) (UniProt Q92753); assay: ATG_RORb_TRANS: Attagene TRANS-FACTORIAL HepG2 Assay for human RAR-related Orphan Receptor beta (RORb) (AID 2283010; active means hit-call score of the fitted dose curve at least 0.9, where 1 is the maximum)
Outline: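 In this TRANS-format test, human HepG2 cells express chimeric NR-Gal4 fusion proteins driving GAL4-UAS reporters. After 24 h dosing, reporter transcripts are measured by fluorescent RT-PCR/capillary electrophoresis, with DMSO as negative control.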

Sequence of human Retinoic Acid Receptor gamma (RARg), RARG (gene 5916) (P13631 whole entry, looked up, the tested form may be a part): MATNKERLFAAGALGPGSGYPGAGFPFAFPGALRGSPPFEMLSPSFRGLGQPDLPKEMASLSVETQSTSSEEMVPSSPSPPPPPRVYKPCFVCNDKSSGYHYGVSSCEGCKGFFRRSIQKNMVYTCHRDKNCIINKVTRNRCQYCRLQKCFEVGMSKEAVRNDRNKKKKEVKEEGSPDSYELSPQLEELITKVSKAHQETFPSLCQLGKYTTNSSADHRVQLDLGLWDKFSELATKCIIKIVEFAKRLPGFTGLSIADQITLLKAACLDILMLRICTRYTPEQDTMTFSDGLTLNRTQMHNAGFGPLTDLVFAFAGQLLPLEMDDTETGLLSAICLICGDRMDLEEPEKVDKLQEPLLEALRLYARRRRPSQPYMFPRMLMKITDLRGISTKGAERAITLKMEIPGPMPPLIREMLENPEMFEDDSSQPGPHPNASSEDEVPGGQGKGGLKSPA
Sequence of human Peroxisome Proliferator-activated Receptor delta (PPARd), PPARD (gene 5467) (Q03181 whole entry, looked up, the tested form may be a part): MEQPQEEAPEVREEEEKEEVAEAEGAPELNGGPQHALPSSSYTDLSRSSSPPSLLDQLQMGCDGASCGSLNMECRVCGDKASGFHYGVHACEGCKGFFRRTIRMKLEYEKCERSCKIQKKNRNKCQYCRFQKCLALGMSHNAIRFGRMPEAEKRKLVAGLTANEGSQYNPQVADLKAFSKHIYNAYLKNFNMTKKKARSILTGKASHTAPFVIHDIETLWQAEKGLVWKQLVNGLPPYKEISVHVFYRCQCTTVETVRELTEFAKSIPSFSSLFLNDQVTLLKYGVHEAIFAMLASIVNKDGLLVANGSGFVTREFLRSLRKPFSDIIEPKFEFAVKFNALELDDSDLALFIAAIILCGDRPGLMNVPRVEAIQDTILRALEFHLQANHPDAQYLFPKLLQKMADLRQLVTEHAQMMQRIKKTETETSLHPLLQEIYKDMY
Sequence of Peroxisome proliferator-activated receptor gamma (Homo sapiens) (P37231 whole entry, looked up, the tested form may be a part): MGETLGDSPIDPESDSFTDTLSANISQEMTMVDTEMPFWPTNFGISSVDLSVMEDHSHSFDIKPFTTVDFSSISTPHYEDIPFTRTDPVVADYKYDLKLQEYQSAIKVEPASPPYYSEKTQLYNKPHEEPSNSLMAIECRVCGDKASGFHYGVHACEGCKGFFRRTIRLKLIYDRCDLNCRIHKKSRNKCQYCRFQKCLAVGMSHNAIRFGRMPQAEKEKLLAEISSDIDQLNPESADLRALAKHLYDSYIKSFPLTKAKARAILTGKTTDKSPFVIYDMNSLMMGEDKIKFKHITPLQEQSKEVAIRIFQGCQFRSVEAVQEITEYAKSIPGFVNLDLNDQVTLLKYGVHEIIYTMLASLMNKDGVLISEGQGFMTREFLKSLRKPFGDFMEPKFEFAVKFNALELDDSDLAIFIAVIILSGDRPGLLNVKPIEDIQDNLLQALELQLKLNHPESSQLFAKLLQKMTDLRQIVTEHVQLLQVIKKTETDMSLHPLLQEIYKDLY
Sequence of human Peroxisome Proliferator-activated Receptor alpha (PPARa), PPARA (gene 5465) (Q07869 whole entry, looked up, the tested form may be a part): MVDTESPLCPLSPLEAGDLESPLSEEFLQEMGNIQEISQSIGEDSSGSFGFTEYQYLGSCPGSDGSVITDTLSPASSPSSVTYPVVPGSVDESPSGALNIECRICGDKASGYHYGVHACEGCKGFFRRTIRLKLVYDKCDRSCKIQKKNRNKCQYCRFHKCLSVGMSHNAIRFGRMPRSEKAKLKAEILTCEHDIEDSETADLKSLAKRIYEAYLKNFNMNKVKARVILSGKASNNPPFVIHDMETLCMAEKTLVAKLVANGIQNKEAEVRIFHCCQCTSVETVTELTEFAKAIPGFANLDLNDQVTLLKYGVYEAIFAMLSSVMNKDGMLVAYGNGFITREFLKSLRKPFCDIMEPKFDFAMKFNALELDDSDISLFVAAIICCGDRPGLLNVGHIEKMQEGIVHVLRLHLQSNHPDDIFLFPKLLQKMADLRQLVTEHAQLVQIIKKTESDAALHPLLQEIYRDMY
Sequence of human Retinoic Acid Receptor beta (RARb), RARB (gene 5915) (P10826 whole entry, looked up): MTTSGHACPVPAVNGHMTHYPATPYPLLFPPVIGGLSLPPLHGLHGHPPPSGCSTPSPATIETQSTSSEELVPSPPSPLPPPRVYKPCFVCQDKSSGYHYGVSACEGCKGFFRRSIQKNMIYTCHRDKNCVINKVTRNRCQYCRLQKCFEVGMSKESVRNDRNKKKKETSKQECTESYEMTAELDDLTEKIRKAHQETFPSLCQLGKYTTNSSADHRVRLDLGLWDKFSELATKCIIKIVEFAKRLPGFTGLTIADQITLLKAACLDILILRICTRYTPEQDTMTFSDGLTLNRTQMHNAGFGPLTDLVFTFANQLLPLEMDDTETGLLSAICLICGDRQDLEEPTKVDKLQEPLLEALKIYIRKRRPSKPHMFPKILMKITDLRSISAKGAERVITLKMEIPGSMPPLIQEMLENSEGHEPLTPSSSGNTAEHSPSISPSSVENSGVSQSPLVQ
Sequence of human RAR-related Orphan Receptor gamma (RORg), RORC (gene 6097) (P51449 whole entry, looked up, the tested form may be a part): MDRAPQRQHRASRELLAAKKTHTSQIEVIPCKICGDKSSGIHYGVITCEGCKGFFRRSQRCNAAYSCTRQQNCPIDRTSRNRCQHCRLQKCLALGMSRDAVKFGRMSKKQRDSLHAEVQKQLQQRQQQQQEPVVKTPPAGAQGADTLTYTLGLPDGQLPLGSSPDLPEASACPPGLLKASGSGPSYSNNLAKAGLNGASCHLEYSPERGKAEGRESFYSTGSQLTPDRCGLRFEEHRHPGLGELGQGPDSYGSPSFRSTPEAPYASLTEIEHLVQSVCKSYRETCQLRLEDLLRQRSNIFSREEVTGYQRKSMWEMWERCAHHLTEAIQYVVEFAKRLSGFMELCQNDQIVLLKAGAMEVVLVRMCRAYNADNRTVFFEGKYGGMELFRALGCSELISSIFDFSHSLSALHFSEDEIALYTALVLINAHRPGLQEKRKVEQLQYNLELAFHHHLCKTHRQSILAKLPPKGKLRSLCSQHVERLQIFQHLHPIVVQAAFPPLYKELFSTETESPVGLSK
Sequence of Nuclear receptor subfamily 1 group I member 2 (Homo sapiens) (O75469 whole entry, looked up, the tested form may be a part): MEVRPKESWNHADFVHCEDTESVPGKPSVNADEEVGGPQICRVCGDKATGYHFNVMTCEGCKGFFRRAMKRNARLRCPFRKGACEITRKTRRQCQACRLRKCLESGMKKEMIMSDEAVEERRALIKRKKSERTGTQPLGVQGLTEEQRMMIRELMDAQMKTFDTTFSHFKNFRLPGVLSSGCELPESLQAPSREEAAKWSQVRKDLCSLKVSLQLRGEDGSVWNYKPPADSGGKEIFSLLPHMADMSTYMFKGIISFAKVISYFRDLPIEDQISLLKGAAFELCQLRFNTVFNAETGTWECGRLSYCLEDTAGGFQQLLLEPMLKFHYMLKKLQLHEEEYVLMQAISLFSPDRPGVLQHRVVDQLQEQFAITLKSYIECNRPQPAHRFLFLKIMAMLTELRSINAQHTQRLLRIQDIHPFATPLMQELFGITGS
Sequence of Retinoic acid receptor alpha (Homo sapiens) (P10276 whole entry, looked up, the tested form may be a part): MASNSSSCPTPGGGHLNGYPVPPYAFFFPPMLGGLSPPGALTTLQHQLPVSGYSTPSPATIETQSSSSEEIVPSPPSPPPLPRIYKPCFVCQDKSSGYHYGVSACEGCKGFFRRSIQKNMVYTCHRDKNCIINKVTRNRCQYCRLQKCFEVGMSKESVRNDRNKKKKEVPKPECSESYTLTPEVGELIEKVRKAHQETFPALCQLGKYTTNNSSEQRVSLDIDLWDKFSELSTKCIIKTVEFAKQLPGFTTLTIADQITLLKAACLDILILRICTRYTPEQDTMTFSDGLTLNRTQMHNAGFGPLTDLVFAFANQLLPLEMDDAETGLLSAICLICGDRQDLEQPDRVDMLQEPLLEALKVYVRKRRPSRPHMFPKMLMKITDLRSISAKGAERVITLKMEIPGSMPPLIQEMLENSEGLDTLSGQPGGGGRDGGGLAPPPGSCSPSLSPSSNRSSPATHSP
Sequence of Retinoic acid receptor RXR-alpha (Homo sapiens) (P19793 whole entry, looked up, the tested form may be a part): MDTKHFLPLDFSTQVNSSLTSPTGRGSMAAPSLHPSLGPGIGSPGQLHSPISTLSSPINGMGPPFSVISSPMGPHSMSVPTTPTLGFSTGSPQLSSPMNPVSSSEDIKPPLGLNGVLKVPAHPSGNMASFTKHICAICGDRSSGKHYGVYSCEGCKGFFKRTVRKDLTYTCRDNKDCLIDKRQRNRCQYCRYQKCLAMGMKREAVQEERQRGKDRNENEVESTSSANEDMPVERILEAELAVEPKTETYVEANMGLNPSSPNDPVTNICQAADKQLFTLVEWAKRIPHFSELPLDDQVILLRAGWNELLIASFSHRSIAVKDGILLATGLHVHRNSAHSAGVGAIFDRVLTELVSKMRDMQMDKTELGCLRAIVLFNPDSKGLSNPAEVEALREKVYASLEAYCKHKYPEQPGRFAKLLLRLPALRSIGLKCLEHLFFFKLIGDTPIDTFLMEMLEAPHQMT
Sequence of Cellular tumor antigen p53 (Homo sapiens) (P04637 whole entry, looked up): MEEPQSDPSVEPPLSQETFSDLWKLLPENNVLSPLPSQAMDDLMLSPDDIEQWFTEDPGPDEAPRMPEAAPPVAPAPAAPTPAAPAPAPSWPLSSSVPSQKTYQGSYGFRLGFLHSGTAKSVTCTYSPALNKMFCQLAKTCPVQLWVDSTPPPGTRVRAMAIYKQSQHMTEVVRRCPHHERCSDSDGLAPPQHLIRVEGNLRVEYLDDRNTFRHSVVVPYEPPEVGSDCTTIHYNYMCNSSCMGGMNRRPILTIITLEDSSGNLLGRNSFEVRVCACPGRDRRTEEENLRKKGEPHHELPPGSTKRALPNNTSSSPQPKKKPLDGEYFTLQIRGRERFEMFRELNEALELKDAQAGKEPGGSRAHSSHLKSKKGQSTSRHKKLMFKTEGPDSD

CCO[Si](CCC1CCC2OC2C1)(OCC)OCC (stereo not drawn)
outcome [1]: inactive | outcome [2]: inactive | outcome [3]: inactive | outcome [4]: inactive | outcome [5]: inactive | outcome [6]: inactive | outcome [7]: inactive

O=C(F)C(F)(F)C(F)(F)C(F)(F)C(F)F
outcome [1]: inactive | outcome [2]: inactive | outcome [8]: inactive | outcome [4]: inactive | outcome [5]: inactive | outcome [9]: inactive | outcome [7]: inactive | outcome [10]: inactive | outcome [11]: inactive

CCCCCCCC(OC)OC
outcome [1]: inactive | outcome [2]: inactive | outcome [8]: inactive | outcome [5]: inactive | outcome [7]: inactive | outcome [12]: inactive

N=C(N)c1ccc(OCCCCCOc2ccc(C(=N)N)cc2)cc1
AC50 [1]: 87.5 µM (active) | AC50 [2]: 0.732 µM (active) | AC50 [3]: 34.4 µM (active) | outcome [13]: inactive | outcome [14]: inactive | outcome [15]: inactive | outcome [4]: inactive | outcome [5]: inactive | outcome [16]: inactive | AC50 [17]: 5.13 µM (active) | outcome [11]: inactive

CCCCCCCCCCCCCCC
outcome [1]: inactive | outcome [2]: inactive | outcome [3]: inactive | outcome [13]: inactive | outcome [14]: inactive | outcome [15]: inactive | outcome [5]: inactive | outcome [16]: inactive | outcome [17]: inactive

O=C(O)c1cccc(C(=O)O)n1
outcome [1]: inactive | outcome [2]: inactive | outcome [8]: inactive | outcome [5]: inactive | outcome [11]: inactive

CCCC=O
outcome [1]: inactive | outcome [2]: inactive | outcome [8]: inactive | outcome [9]: inactive | outcome [6]: inactive | outcome [10]: inactive | outcome [18]: inactive | outcome [19]: inactive | outcome [12]: inactive | outcome [11]: inactive

CCCCCCCCCCCCCCCCCC[N+](C)(C)Cc1ccccc1
outcome [1]: inactive | AC50 [2]: 12.6 µM (active) | outcome [8]: inactive | AC50 [13]: 1.17 µM (active) | AC50 [14]: 1.91 µM (active) | AC50 [15]: 2.84 µM (active) | outcome [4]: inactive | outcome [9]: inactive | outcome [6]: inactive | AC50 [17]: 0.281 µM (active) | AC50 [7]: 83.5 µM (active) | outcome [10]: inactive | AC50 [18]: 89.2 µM (active) | outcome [12]: inactive | outcome [11]: inactive

COC1=CC(=O)C[C@@H](C)[C@]12Oc1c(Cl)c(OC)cc(OC)c1C2=O
AC50 [1]: 25.6 µM (active) | outcome [2]: inactive | outcome [13]: inactive | outcome [14]: inactive | outcome [15]: inactive | outcome [5]: inactive | outcome [16]: inactive | AC50 [17]: 28.3 µM (active) | outcome [7]: inactive | outcome [18]: inactive | outcome [11]: inactive

Reference: PubChem BioAssay (EPA / NIEHS)
